# Test results published in PubChem BioAssay (EPA / NIEHS).
# Active and inactive are the calls of the source. The calls were made as follows: active = hit-call score of the fitted dose curve at least 0.9, where 1 is the maximum; inactive = score below 0.9.
# Test: ATG_Sox_CIS: Attagene CIS-FACTORIAL HepG2 Assay for human SRY-box transcription factor (SOX) (AID 2282960)
# Conditions: HepG2 Attagene cis-factorial SOX reporter, mRNA; actives raise or lower the signal
# Experimental: ATG_CIS is a cell-based, multiplexed-readout assay that uses HepG2, a human liver cell line, with measurements taken at 24 hours after chemical dosing in a 24-well plate.ATG_Sox_CIS is one of 52 assay component(s) measured or calculated from the ATG_CIS assay. It is designed to make measurements of mRNA induction, a form of inducible reporter, as detected with fluorescence intensity signals by Reverse transcription polymerase chain reaction (RT-PCR) and Capillary electrophoresis technology.Data from the assay component ATG_Sox_CIS was analyzed into 1 assay endpoint. This assay endpoint, ATG_Sox_CIS, was analyzed with bidirectional fitting relative to DMSO as the negative control and baseline of activity. Using a type of inducible reporter, measures of mRNA for gain or loss-of-signal activity can be used to understand the reporter gene at the transcription factor-level as they relate to the gene SOX1. Furthermore, this assay endpoint can be referred to as a primary readout, because this assay has produced multiple assay endpoints where this one serves a reporter gene function. To generalize the intended target to other relatable targets, this assay endpoint is annotated to the dna binding intended target family, where the subfamily is HMG box protein.
# Human liver HepG2 cells are transiently transfected with multiple reporter transcription units (MRTUs) in 6-well plates using FuGene 6 reagent (Roche; 3 ml FuGene/1 mg DNA). The MRTU constructs are regulated by a cis-regulating element (promoter). […] A major difference between the CIS and TRANS system is that in CIS activities of endogenous TFs are measured, whereas the TRANS assay evaluates changes in activities of exogenous, chimeric NR-Gal4 proteins. […] At the end of 24 hour incubation, total RNA was isolated using TriZol reagent (Invitrogen). The isolated RNA is then reverse-transcribed using oligo(dT) primer and Mo-MLV reverse transcriptase (Invitrogen) with DNAse I (Ambion) treatment for 30 min. The one-tenth of the produced cDNA was amplified by PCR using Taq DNA polymerase (Invitrogen) and two reporter sequence-specific primers. The PCR products were fluorescently labeled by primer extension with 6-arboxyfluorescein (6-FAM) 5'-labeled reporter sequence-specific primer (2 min at 95 C, 20 s at 68 C and 10 min at 72 C) and these products were digested with 5U of HpaI (New England Biolabs) for 2h at 37 C. The fragments were purified using Qiaquick PCR columns (Qiagen), analyzed on an ABI 3130xL genetic analyzer (Applied Biosystems) with peak positions identified by using a set of X-rhodamine (ROX)-labeled MapMarker1000 molecular weight standards (BioVentures). The raw capillary electrophoresis data was processed using Attagraph software (Attagene).
SMILES,outcome,AC50
C/C(=N\NC(=O)Nc1cc(F)cc(F)c1)c1ncccc1C(=O)O,inactive,–
CC(O)C(F)(F)C(F)(F)F (stereo not given),inactive,–
CCOP(=S)(OCC)SCSc1ccc(Cl)cc1,inactive,–
CCCCOCC1CO1 (stereo not given),inactive,–
OCC1CO1 (stereo not given),inactive,–
O=C(O)C(F)(F)OC(F)(F)C(F)(F)OC(F)(F)C(=O)O,inactive,–
O=[N+]([O-])c1cc(Cl)ccc1Cl,inactive,–
Oc1ccc(I)cc1,inactive,–
Nc1cc2c3c(c1)C(c1ccccc1)=N[C@@H](NC(=O)c1cccnc1)C(=O)N3CC2,inactive,–
COP(=O)(CCC(=O)NCO)OC,inactive,–
CC1=C(C(=O)Nc2ccccc2)S(=O)(=O)CCO1,inactive,–
FC(F)(F)C(F)(C(F)(F)F)C(F)(F)C(F)(F)CC1CO1 (stereo not given),inactive,–
Cn1[nH]nnc1=S,inactive,–
[N-]=[N+]=[N-],inactive,–
CC(C)(C)OOC(C)(C)C,inactive,–
CC(C)Nc1ccc(Nc2ccccc2)cc1,inactive,–
Nc1ccc([N+](=O)[O-])cc1Cl,inactive,–
ClC(Cl)c1ccccc1,inactive,–
Cc1cccc(N)c1,inactive,–
COP(N)(=S)OC,inactive,–

SMILES,outcome,AC50
CCNc1nc(Cl)nc(NC(C)(C)C)n1,inactive,–
CCCCN(CCCC)N=O,inactive,–
CCCCN(CCCC)SN(C)C(=O)Oc1cccc2c1OC(C)(C)C2,inactive,–
O=C(O)C1C(C(=O)O)C2(Cl)C(Cl)=C(Cl)C1(Cl)C2(Cl)Cl (stereo not given),inactive,–
N#Cc1ccc(O)cc1,inactive,–
O=c1ssc(Cl)c1Cl,–,50.1 µM (active)
CC(=O)CCc1ccc2c(c1)OCO2,inactive,–
CCCN(CCC)c1c([N+](=O)[O-])cc(C(C)C)cc1[N+](=O)[O-],inactive,–
CCOS(=O)(=O)OCC,inactive,–
Cc1cc(C)c(C(=O)P(=O)(c2ccccc2)c2ccccc2)c(C)c1,inactive,–
O=C(O)C(F)(F)C(F)(F)C(=O)O,inactive,–
C=CC(=O)OCC(F)(F)C(F)F,inactive,–
CCC(C)(C)c1ccc(O)cc1,inactive,–
CCOC(=O)c1ccccc1N,inactive,–
CCOc1ccc(C(C)(C)COCc2cccc(Oc3ccccc3)c2)cc1,inactive,–
CSC(C)(C)C=NO,inactive,–
O=C(O)C(Cl)Cl,inactive,–
COCCOCCO,inactive,–
OCC(F)(F)OC(F)(F)C(F)(F)OC(F)(F)C(F)(F)OC(F)(F)F,inactive,–
c1ccc2c(c1)sc1ccccc12,inactive,–
